Test results from PubChem BioAssay (NCI).
This is part of a sample that, as a whole, favours compounds with a hit. Of some 79,000 tested, about 15% had one in any assay. Values without a mark were called inactive. Activity calls are given as the source filed them. Rule as the data show it: active = growth inhibition above about 70%; inactive = the rest.

Test: NCI Yeast Anticancer Drug Screen. Data for the sgs1 mgt1 strain (AID 161);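 also: 0% = growth of cultures given vehicle only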
Details: S. cerevisiae sgs1 mgt1 strain, at 50.0 µM, active compounds read high
Outline: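 This yeast growth screen uses a strain with defined DNA-repair lesions; compound-treated growth is compared with vehicle-treated growth.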

Row | SMILES | growth inhibition
1 | C=CCNC(=O)c1ccc(OC)cc1 | 22.5%
2 | O=C(Nc1cc(-c2ccccc2)[nH]n1)c1ccc(Cl)cc1 | 6.05%
3 | O=[N+]([O-])c1ccc(N=Nc2ccccc2)cc1 | -1.1%
4 | N=c1c(C(=O)OCc2ccccc2)ncc(CCl)n1O | 72.2% (active)
5 | CCOC(=O)c1cc(/C=C/c2ccc(Cl)cc2Cl)on1 | -43%
6 | CC1NC(=O)NC1CCCCCC(=O)O (stereo not given) | 13.8%
7 | COc1ccc(C2OC(N)=C(O)C2=O)cc1OC (stereo not given) | -14.4%
8 | Cc1nc2ccccc2c2nnc(SCC(=O)N(Cc3ccccc3)c3ccccc3)n12 | -28.1%
9 | Cc1cc(NC(=O)CSCC(=O)O)no1 | -2.45%
10 | N#CCCc1ccc(O)cc1 | -34.9%
11 | Cc1cc(N2CCC(N3CCCC3)CC2)nc(/N=C(\N)Nc2ccc(Cl)c(Cl)c2)n1 | -6.05%
12 | OC1OC(COC(c2ccccc2)(c2ccccc2)c2ccccc2)C(O)C(O)C1O (stereo not given) | -16.6%
13 | NC(N)=Nc1cc2ccccc2c2ccccc12 | -7.5%
14 | O=C(/C=C/C(=O)c1ccccc1)c1ccccc1 | 28.1%
15 | CSc1[nH]c(=O)ncc1F | 3.2%
16 | CCOC(=O)CNN | -12.2%
17 | CCC(C)(C)C1CCC(O)CC1 (stereo not given) | 12.7%
18 | Cc1c(O)cccc1O | 7.8%
19 | C/C(=C\c1cc(Cl)ccc1OCC(=O)O)[N+](=O)[O-] | 44.5%
20 | COc1cccc(/C=N/NC(=S)NC2CC3CCC2C3)c1O (stereo not given) | -3.4%
